# Data reported in the supplement of paper PMC7156485.
# Values without a mark were called inactive.
# System: HCC1569
# Assay: H1.0 immunofluorescence intensity relative to DMSO (% of DMSO); higher = stronger H1.0 induction, active = 140 or more
# Settings: concentration: 10 µM; 24 h
# Outline: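 Using 384-well plates with 800 cells per well in RPMI plus 10% FBS, HCC1569 and TDF cells were exposed to compounds at 10 µM, in triplicate, for 24 h at 37 °C. Imaging of six fields per well at ×10 followed H1.0 and DAPI staining. The reported quantity, H1.0 nuclear intensity or cell number, is a median of replicates given as percent of the plate control, and HCC1569 values were smoothed for positional effects.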
# 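Further: TDF is a line of transformed human dermal fibroblasts of mesenchymal origin.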
row,SMILES,H1.0 immunofluorescence intensity
1,CCN(CC)C(=O)NC1C=C2c3cccc4[nH]cc(c34)CC2N(C)C1 (stereo not drawn) [S-(-)-Lisuride],93.6
2,C=CCN1CC(C(=O)N(CCCN(C)C)C(=O)NCC)CC2c3cccc4[nH]cc(c34)CC21 (stereo not drawn) [Cabergoline],102
3,CCC(C(N)=O)N1CCCC1=O (stereo not drawn) [Levetiracetam],101
4,Cc1sc2c(c1C)C(c1ccc(Cl)cc1)=N[C@@H](CC(N)=O)c1nnc(C)n1-2,220 (active)
5,CC1=C2C(=O)C3C(CC=C4CC(O)CCC43C)C2CCC12OC1CC(C)CNC1C2C (stereo not drawn) [Jervine],92
6,NC(Cn1oc(=O)[nH]c1=O)C(=O)O (stereo not drawn) [Quisqualic acid],92.7
7,c1cncc(C2CCCCN2)c1 (racemic),84.1
8,CC(C)(C)NCC(O)c1ccccc1Cl (stereo not drawn) [Tulobuterol],114
9,"Br.CN1C2CC(OC(=O)C(CO)c3ccccc3)CC1C1OC12 (single isomer, unassigned; (-)) [(-)-Scopolamine hydrobromide]",103
10,CCCN1CCCC(c2cccc(O)c2)C1.Cl (stereo not drawn) [R(+)-3PPP hydrochloride],103
11,CC1OC(C[N+](C)(C)C)CC1O.[Cl-] (racemic),92
12,Cc1cc(C2CCCN2C)on1 (stereo not drawn),88.1
13,"Br.CN1CCc2cc(O)cc3c2C1Cc1ccc(O)c(O)c1-3 (stereo not drawn) [R(-)-2,10,11-Trihydroxyaporphine hybrobromide]",94.3
14,COC(=O)C(N)CCCN=C(N)N[N+](=O)[O-].Cl [NG-Nitro-L-arginine methyl ester hydrochloride],92.5
15,COc1cc(C=C(C#N)C#N)cc(O)c1O [Tyrphostin AG 34],114
16,CN1CC(NS(=O)(=O)N(C)C)CC2c3cccc4c3c(cn4C)CC21 (stereo not drawn) [Mesulergine],120
17,Br.CCCN(CCC)C1CCc2cccc(O)c2C1 (stereo not drawn) [R-(+)-8-Hydroxy-DPAT hydrobromide],96.5

row,SMILES,H1.0 immunofluorescence intensity
1,Br.COc1c2c(cc3c1OCO3)CCN(C)C2 [Hydrocotarnine HBr],92.6
2,Br.C#CCOC(=O)C1=CCCN(C)C1 [Arecaidine propargyl ester hydrobromide],92.2
3,"CC(N)Cc1cnc[nH]1.Cl.Cl (stereo not drawn) [Histamine, R(-)-alpha-methyl-, dihydrochloride]",93.1
4,O=c1[nH]c2ccccc2n1CCCN1CCC(n2c(=O)[nH]c3cc(Cl)ccc32)CC1 [Domperidone],109
5,C=CCN1CCC23c4c5ccc(O)c4OC2C(=O)CCC3(O)C1C5 (stereo not drawn) [Naloxone],117
6,CCN1CC2(COC)C(O)CC(OC)C34C5CC6(O)C(OC)C(O)C(OC(C)=O)(C5C6OC(=O)c5ccccc5)C(C(OC)C23)C14 (stereo not drawn) [Aconitine],94.5
7,CC(C)NCC(O)c1ccc(N)c(C#N)c1 (stereo not drawn) [Cimaterol],102
8,CC1=CC(=O)C2=C(C)CC(O)C3C(C)C(=O)OC3C12 (stereo not drawn) [Austricin],98.1
9,CCn1cnc2c(Nc3cccc(Cl)c3)nc(NC3CCCCC3N)nc21 (stereo not drawn),134
10,CCC(CO)NC(=O)C1C=C2c3cccc4c3c(cn4C)CC2N(C)C1.O=C(O)C=CC(=O)O (stereo not drawn) [Methysergide maleate],97
11,"CCCCCC=CCC=CCCCCCCCC(=O)NCCO [Anandamide (18:2,n-6)]",94.4
12,CC(C)CC(NP(=O)([O-])OC1OC(C)C(O)C(O)C1O)C(=O)NC(Cc1c[nH]c2ccccc12)C(=O)[O-].[Na+].[Na+] (stereo not drawn) [Phosphoramidon disodium],102
13,NC(=O)CI [Iodoacetamide],170 (active)
14,NC(=O)CN1CC(O)CC1=O (stereo not drawn) [Oxiracetam],95.4
15,CC1OC1P(=O)([O-])[O-].[Na+].[Na+] (stereo not drawn) [Phosphomycin disodium],101
16,CN1C2CC(OC(=O)C(CO)c3ccccc3)CC1C1OC12 (stereo not drawn) [Scopolamine],96.7
